The structures appear in SMILES notation. Several values for one entry are separate records, joined by “and”; a condition that tells them apart may be missing. Equal entries are not always repeated. Results filed as inconclusive are left out. A structure can be active in one record and inactive in another. Activity calls are given as the source filed them. Unless noted, calls come from the whole dose curve; as a rule, active = well fitted curve in the direction sought with a large enough effect in the repeat runs; inconclusive = weak or mixed curves; inactive = no such curve, though single readings can be large; an effect the other way counts as inactive or inconclusive.

Assay [1] is described as follows: qHTS RealTime-Glo MT Cell Viability Assay in HEK293 cells - 0 hour (AID 1224880). Note: top concentration of the series differs between compounds; nearly all actives have a fitted effect of over 45% in size. Summed up: (§1)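 Luminescence readout at each listed time point; HEK293, 600 cells/well, RealTime-Glo MT reagent added with cells; compounds pinned (23 nL in DMSO) after 5 h at 37 C; continuous culture at 37 C.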
(In general: In qHTS, concentration-response curves come from the screen itself.)

A short description of assay [2]: A CellTox Green Cytotoxicity Assay to monitor cytotoxicity in HEK293 cells - 32 hour (AID 1224881). Note: nearly all actives have a fitted effect of over 40% in size. A digest of the protocol:
(§2)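 Read-out: fluorescence of a cell-impermeant cyanine dye staining DNA of dead cells, proportional to cytotoxicity. HEK293, 600 cells/well with reagent, compound (23 nL DMSO) added after 5 h; reads at 0, 8, 16, 24, 32, 40 h.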

The nature of assay [3]: A CellTox Green Cytotoxicity Assay to monitor cytotoxicity in HepG2 cells - 0 hour (AID 1224882). Note: nearly all actives have a fitted effect of over 35% in size. Summed up: (§3)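 HepG2, 600 cells/well premixed w/ CellTox Green; 5 h settle, 37 C/5% CO2; pintool cpd add (DMSO); 37 C, 40 h; fluorescence read at 0, 8, 16, 24, 32, 40 h.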
Assay [4] can be described thus: A CellTox Green Cytotoxicity Assay to monitor cytotoxicity in HepG2 cells - 32 hour (AID 1224883). Note: nearly all actives have a fitted effect of over 50% in size. A digest of the protocol:
as §3

The nature of assay [5]: A CellTox Green Cytotoxicity Assay to monitor cytotoxicity in HEK293 cells - 8 hour (AID 1224884). Note: nearly all actives have a fitted effect of over 35% in size. A digest of the protocol: as §2
Assay [6] in a line: qHTS RealTime-Glo MT Cell Viability Assay in HepG2 cells - 16 hour (AID 1224885). Note: nearly all actives have a fitted effect of over 50% in size. Summed up: (§4)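 Cell number in HepG2 cultures estimated from NanoLuc luminescence generated by metabolic reduction of a prosubstrate by living cells. The homogeneous, nonlytic format allowed repeated reads at 0, 8, 16, 24, 32 and 40 h of compound exposure.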
A short description of assay [7]: qHTS RealTime-Glo MT Cell Viability Assay in HEK293 cells - 24 hour (AID 1224886). Note: top concentration of the series differs between compounds; nearly all actives have a fitted effect of over 50% in size. Summed up: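 Homogeneous bioluminescent viability format in HEK293 cells (600 cells/well). Following 5 h at 37 C/5% CO2, 23 nL compound was pintooled; the signal was measured repeatedly during 40 h incubation.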
The nature of assay [8]: qHTS RealTime-Glo MT Cell Viability Assay in HEK293 cells - 8 hour (AID 1224887). Note: top concentration of the series differs between compounds; nearly all actives have a fitted effect of over 50% in size. Summed up: as §1
Assay [9] can be described thus: A CellTox Green Cytotoxicity Assay to monitor cytotoxicity in HEK293 cells - 16 hour (AID 1224888). Note: nearly all actives have a fitted effect of over 35% in size. A digest of the protocol: as §2
Assay [10] in a line: qHTS RealTime-Glo MT Cell Viability Assay in HepG2 cells - 0 hour (AID 1224889). Note: nearly all actives have a fitted effect of over 50% in size. Summed up: as §4
Assay [11] is described as follows: A CellTox Green Cytotoxicity Assay to monitor cytotoxicity in HepG2 cells - 8 hour (AID 1224890). Note: nearly all actives have a fitted effect of over 45% in size. A digest of the protocol: as §3
Assay [12] is described as follows: qHTS assay to identify small molecule antagonists of the estrogen receptor alpha (ER-alpha) signaling pathway using the BG1 cell line in the presence of 0.1 nM 17-beta-estradiol - cell viability counter screen (AID 1259241). Note: nearly all actives have a fitted effect of over 40% in size. A digest of the protocol:
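VM7Luc4E2 cells (endogenous ER-alpha, 4×ERE-luciferase), hormone-starved 5 days in charcoal-stripped FBS, were treated with compounds plus 0.1 nM 17beta-estradiol for 22 hr at 37C; viability read in same wells as CellTiter-Fluor live-cell protease fluorescence.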

Assay [13] can be described thus: qHTS assay to identify small molecule antagonists of the androgen receptor (AR) signaling pathway using the MDA cell line in the presence of 0.5 nM R1881 - cell viability counter screen (AID 1259242). Note: nearly all actives have a fitted effect of over 45% in size. A digest of the protocol: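 Live-cell protease fluorescence, CellTiter-Fluor, 30 min at 37C. Cells: MDA-kb2, 3,000/well, preincubated 5 hr. Compounds plus 0.5 nM R1881 final, 16 hr, 37C, 0% CO2.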

A short description of assay [14]: qHTS assay to identify small molecule phospholipidosis (PLD) inducers (AID 1259344; active = well fitted curve in the direction sought with a large enough effect; an effect the other way counts as inactive or inconclusive). A digest of the protocol: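 Accumulated phospholipid, stained red by LipidTOX during 24 h compound treatment of HepG2 cells at 37 C, is quantified from images as pit number and intensity, normalised per cell using Hoechst-stained nuclei.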
The nature of assay [15]: qHTS assay to identify small molecule HDAC inhibitors - cell viability counter screen (AID 1259365). A digest of the protocol: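 Wild-type HCT-116 cells were seeded at 1,500 per well, incubated overnight at 37 C, then exposed to compounds in DMSO for 2hr. Viability was read by CellTiter-Glo luminescence after 30min at room temperature.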
Assay [16] in a line: qHTS assay to identify small molecule agonists of the sonic hedgehog signaling (Shh) pathway - cell viability counter screen (AID 1259366). Note: nearly all actives have a fitted effect of over 50% in size. Note: potency is the fitted concentration of half-maximal effect. A digest of the protocol: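 NIH/3T3-derived 3T3 Gli1-Luc cells (stable Gli1-responsive firefly luciferase reporter) were seeded, rested 4 hr at 37 C/5% CO2, then exposed to compounds in DMSO for 24 hr; viability was read by CellTiter-Fluor fluorescence in the same wells.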

Assay [17] can be described thus: qHTS assay to identify small molecule antagonists of the sonic hedgehog signaling (Shh) pathway - cell viability counter screen (AID 1259367). Note: nearly all actives have a fitted effect of over 55% in size. Note: potency is the fitted concentration of half-maximal effect. A digest of the protocol:
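CellTiter-Fluor signal in conditioned medium-stimulated 3T3 Gli1-Luc cells, 23 hr compound exposure, 37C.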

Assay [18] has as its target Estrogen receptor (Homo sapiens) (UniProt P03372). The experiment in a line: qHTS assay to identify small molecule antagonists of the estrogen receptor alpha (ER-alpha) signaling pathway using the BG1 cell line in the presence of 0.1 nM 17-beta-estradiol (AID 1259244). Note: nearly all actives have a fitted effect of over 50% in size. Note: potency is the fitted concentration of half-maximal effect. Summed up:
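Luminescence after ONE-Glo (30 min, room temperature) measured ERE-luciferase activity in VM7Luc4E2 cells treated 22 h with compound and 0.1 nM final 17beta-estradiol as stimulator.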

A short description of assay [19]: qHTS assay to identify small molecule HDAC inhibitors (AID 1259364).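 Note: wild-type HCT-116 cells with endogenous class I/II HDAC activity; top concentration of the series differs between compounds; nearly all actives have a fitted effect of over 45% in size.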 Summed up:
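HCT-116 (wild type), 1,500 cells/well, overnight; compound 2 hr 37C 5% CO2; HDAC-Glo I/II reagent 30 min RT; luminescence readout.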

Assay [20] deals with Androgen receptor (Homo sapiens) (UniProt P10275). The experiment in a line: qHTS assay to identify small molecule antagonists of the androgen receptor (AR) signaling pathway using the MDA cell line in the presence of 0.5 nM R1881 (AID 1259243). A digest of the protocol:
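MDA-kb2, MMTV-luc (AR/GR elements); 3,000 cells/well; cpd + 0.5 nM R1881 final; 16 hr 37C, 0% CO2; ONE-Glo 30 min RT; luminescence.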

Chain of Estrogen receptor (Homo sapiens) (P03372 whole entry, looked up): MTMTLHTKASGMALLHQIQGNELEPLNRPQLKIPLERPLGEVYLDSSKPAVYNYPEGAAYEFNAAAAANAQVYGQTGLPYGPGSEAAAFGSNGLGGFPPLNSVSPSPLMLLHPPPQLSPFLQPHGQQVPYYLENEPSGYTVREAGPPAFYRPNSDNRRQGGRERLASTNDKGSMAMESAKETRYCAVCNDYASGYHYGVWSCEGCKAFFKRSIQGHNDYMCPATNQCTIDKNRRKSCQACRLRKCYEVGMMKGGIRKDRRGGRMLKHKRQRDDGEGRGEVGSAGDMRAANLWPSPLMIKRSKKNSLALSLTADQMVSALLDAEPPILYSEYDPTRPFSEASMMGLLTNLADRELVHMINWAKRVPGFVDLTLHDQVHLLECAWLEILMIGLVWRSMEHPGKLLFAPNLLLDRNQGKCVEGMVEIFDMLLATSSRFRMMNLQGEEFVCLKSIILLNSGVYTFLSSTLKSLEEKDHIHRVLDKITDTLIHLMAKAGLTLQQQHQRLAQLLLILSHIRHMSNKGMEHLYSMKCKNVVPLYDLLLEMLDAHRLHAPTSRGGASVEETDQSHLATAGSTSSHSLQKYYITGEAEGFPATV
Chain of Androgen receptor (Homo sapiens) (P10275 whole entry, looked up): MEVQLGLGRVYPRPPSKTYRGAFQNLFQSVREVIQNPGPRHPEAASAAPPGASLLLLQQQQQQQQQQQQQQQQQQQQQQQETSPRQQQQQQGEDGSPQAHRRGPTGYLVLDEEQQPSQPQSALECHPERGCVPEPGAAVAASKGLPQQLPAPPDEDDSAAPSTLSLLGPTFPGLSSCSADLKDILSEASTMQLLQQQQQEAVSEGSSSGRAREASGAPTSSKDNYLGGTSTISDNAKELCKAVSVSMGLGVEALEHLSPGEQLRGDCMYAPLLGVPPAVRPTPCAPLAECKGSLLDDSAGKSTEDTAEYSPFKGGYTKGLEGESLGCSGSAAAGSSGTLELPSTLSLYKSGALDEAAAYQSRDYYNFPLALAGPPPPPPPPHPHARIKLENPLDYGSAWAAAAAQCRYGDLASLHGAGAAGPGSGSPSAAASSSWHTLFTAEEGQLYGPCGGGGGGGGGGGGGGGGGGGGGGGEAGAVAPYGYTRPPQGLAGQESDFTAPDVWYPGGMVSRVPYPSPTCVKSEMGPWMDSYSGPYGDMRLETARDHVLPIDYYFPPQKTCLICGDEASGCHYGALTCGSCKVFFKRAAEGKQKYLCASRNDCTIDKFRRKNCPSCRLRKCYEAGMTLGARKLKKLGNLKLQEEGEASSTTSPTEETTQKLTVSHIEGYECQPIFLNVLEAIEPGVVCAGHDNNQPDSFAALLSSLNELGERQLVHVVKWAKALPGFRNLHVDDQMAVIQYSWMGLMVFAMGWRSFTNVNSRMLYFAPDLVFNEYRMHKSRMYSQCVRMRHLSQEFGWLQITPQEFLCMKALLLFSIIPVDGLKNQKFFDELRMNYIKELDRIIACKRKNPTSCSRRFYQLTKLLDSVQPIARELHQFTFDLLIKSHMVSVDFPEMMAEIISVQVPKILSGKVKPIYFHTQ

Consider `COc1ccc(C(CN(C)C)C2(O)CCCCC2)cc1` (centres undefined), for which the Potency result in assay [1], in [2], in [3], in assay [4], in assay [5] and in [6] was “inactive” in each case. Further, the Potency result in assay [7], in assay [8], in assay [9], in assay [10], in [11] and in assay [12] was “inactive” throughout. For the same compound, the Potency result in [13], in assay [16] and in assay [17] was “inactive” each time. Moreover, the outcome in assay [14] and in [15] was inactive.
For `Nc1cccnc1`, the Potency entry in assay [1], in [2], in assay [3], in assay [4], in assay [5] and in assay [6] was “inactive” throughout. For the same compound, the Potency entry in assay [7], in [8], in assay [9], in [10], in assay [11] and in assay [12] was “inactive” throughout. Moreover, the Potency result in [13], in [18], in assay [16] and in [17] was “inactive” each time. For the same compound, the outcome in assay [15] was inactive.
Turning to `c1nc[nH]n1`, the Potency result in assay [1], in assay [2], in [3], in assay [4], in assay [5] and in assay [6] was “inactive” in each case. The Potency result in assay [7], in assay [8], in [9], in assay [10], in assay [11] and in [12] was “inactive” throughout. Besides, the Potency entry in [13], in [18], in assay [19], in assay [16] and in assay [17] was “inactive” in each case. The compound was called inactive in assay [15].
Turning to `N#Cc1cc(Br)c(O)c(Br)c1`, the Potency entry in [1], in assay [2], in [3], in [4], in assay [5] and in assay [6] was “inactive” each time. Also, the Potency result in assay [7], in assay [8], in assay [9], in [10], in assay [11] and in assay [12] was “inactive” in each case. Further, the Potency entry in [13], in [16] and in assay [17] was “inactive” throughout. Besides, the Potency in assay [20] was 61.1 µM (active) and 46.8 µM (active); in [18], 61.1 µM (active) and 41.7 µM (active). Besides, in assay [15], the compound was called inactive.
Take `NNC(N)=S`: the Potency result in assay [1], in assay [2], in [3], in [4], in assay [5] and in [6] was “inactive” throughout. Moreover, the Potency result in assay [7], in [8], in assay [9], in assay [10], in [11] and in assay [12] was “inactive” each time. Also, the Potency result in assay [13] and in [19] was “inactive” each time. In addition, the Potency in [18] is 63.5 µM (active) and inactive; in assay [16], 45 µM (active); in assay [17], 20.1 µM (active) and 61.1 µM (active). Further, in [15], the result was inactive.
For the compound `COc1ccc(C=O)cc1`, the Potency entry in assay [1], in assay [2], in assay [3], in assay [4], in assay [5] and in assay [6] was “inactive” in each case. For the same compound, the Potency entry in assay [7], in assay [8], in [9], in assay [10], in assay [11] and in [12] was “inactive” in each case. Further, the Potency result in assay [13], in assay [18], in assay [19], in assay [16] and in assay [17] was “inactive” each time. Further, the outcome in [15] was inactive.
Turning to `CCOc1cc(C=O)ccc1O`, the Potency entry in assay [1], in assay [2], in assay [3], in assay [4], in [5] and in assay [6] was “inactive” each time. In addition, the Potency result in assay [7], in [8], in assay [9], in [10], in assay [11] and in assay [12] was “inactive” in each case. Also, the Potency entry in [13], in assay [19], in assay [16] and in assay [17] was “inactive” each time. The outcome in assay [14] and in assay [15] was inactive.

For the origin of these results see PubChem BioAssay (Tox21).
